The target in experiment [1] is Glucocorticoid receptor (Homo sapiens) (UniProt P04150). Description: qHTS assay for small molecule agonists of glucocorticoid receptor signaling (AID 588532; active means well fitted curve in the direction sought with a large enough effect in the signal ratio, with a control signal flat; the % refers to the signal ratio;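 further: 100% = dexamethasone at 0.1 µM and 0% = DMSO only wells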). Particulars: HeLa MMTV-bla, beta-lactamase ratio, agonist, 18 h; activation: stronger effect = higher value, percent of dexamethasone control, DMSO zero. Summed up: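 Titration series, up to 92 uM, applied to GRE-bla HeLa cells for 18 h at 37 C. Detection by CCF4 FRET substrate after 2 h at RT.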
A general note: Quantitative high-throughput screening tests each substance at several concentrations.

Experiment [2] can be described thus: qHTS assay for small molecule antagonists of peroxisome proliferator-activated receptor delta signaling (AID 588535).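 Further: cells co-treated with a PPAR-delta agonist as stimulator during compound exposure.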 The following applies: HEK293T PPARd-UAS-bla, beta-lactamase FRET ratio, 18 h; 460 nm channel. Summed up:
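Reporter: UAS-bla under PPAR-delta response element, HEK293T host. Medium: 2% charcoal/dextran FBS. Dosing: titration, 18 hrs, 37 C. Detection: CCF4, 2 hrs RT, 405 ex/460 and 530 em.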

The target in experiment [3] is Peroxisome proliferator-activated receptor gamma (Homo sapiens) (UniProt P37231). In words: qHTS assay for small molecule agonists of peroxisome proliferator-activated receptor gamma signaling (AID 588536; active means well fitted curve in the direction sought with a large enough effect in the signal ratio, with a control signal flat, not every such curve was filed as active; the % refers to the signal ratio;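 further: 0% = DMSO basal wells and 100% = rosiglitazone at 2 µM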). Summed up: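 HEK293 UAS-bla reporter line, 1% charcoal/dextran FBS; titration, 16 h, 37 C; CCF4 loading 2 h RT; fluorescence 460/530 nm. Normalized to rosiglitazone 2 uM = 100%, DMSO = 0%.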

Experiment [4] shares this target. In words: qHTS assay for small molecule antagonists of peroxisome proliferator-activated receptor gamma signaling (AID 588537; active means well fitted inhibition curve with a large enough effect in the signal ratio, with a control signal flat, not every such curve was filed as active; the % refers to the signal ratio;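 further: reporter cells co-stimulated with 50 nM rosiglitazone agonist during compound treatment; % of control where 0% means no effect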). In short, it runs like this:
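We seeded GeneBLAzer HEK293 reporter cells at 3000 per well, allowed 6-6.5 h attachment at 37 C, then co-treated with test compound titrations and 50 nM rosiglitazone overnight (16 h). Inhibition was quantified from 460/530 nm emission ratios.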

Experiment [5] concerns the target Vitamin D3 receptor (Homo sapiens) (UniProt P11473). In words: qHTS assay for small molecule antagonists of vitamin D receptor signaling (AID 588541).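 Further: receptor activated by calcitriol during compound treatment; series mostly up to about 77 µM; on the % scale 0 is the no-effect control and ±100 the full control effect.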 Summed up: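 VDR-UAS-bla HEK293T cells (2000/well, 2% charcoal-stripped FBS) were treated with titrated compounds plus 1-alpha,25-dihydroxyvitamin D3 (50 nM or 3 nM final) for 16 h at 37 C. CCF4 beta-lactamase fluorescence was read; Hill fits gave IC50.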

The target is the same in experiment [6]. Description: qHTS assay for small molecule agonists of vitamin D receptor signaling (AID 588543).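 Further: 0% = DMSO basal and 100% = reference agonist control.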 In short, it runs like this:
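Measured: β-lactamase reporter activity (CCF4, 405 nm excitation, 460/530 nm emission) in HEK293T VDR-UAS-bla cells after 16 h compound exposure at 37 °C. Normalization against 50 nM 1α,25-dihydroxyvitamin D3 and DMSO; Hill-fit EC50.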

Experiment [7] has as its target Thyroid hormone receptor beta (Homo sapiens) (UniProt P10828). Description: qHTS assay for small molecule agonists of thyroid hormone receptor beta signaling (AID 588545).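 Further: 0% = DMSO only and 100% = 10 nM T3.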 Summed up:
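TR-UAS-bla GripTite HEK 293 cells (2500/well, medium with 2% charcoal/dextran FBS) were treated in agonist mode for 18 h at 37 C, titrated. Beta-lactamase was read by CCF4 ratio after 2 h; normalized to 10 nM T3 (100%) and DMSO, Hill-fitted for EC50 and efficacy.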

Experiment [8] in a line: qHTS assay for small molecule antagonists of retinoid X receptor alpha signaling (AID 588546; active means well fitted inhibition curve with a large enough effect in the signal ratio, with a control signal flat, not every such curve was filed as active; the % refers to the signal ratio;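 further: cells stimulated with 9-cis-retinoic acid as agonist; on the % scale 0 is the no-effect control and ±100 the full control effect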). The following applies: HEK293T RXRa-UAS-bla, beta-lactamase ratio, antagonist mode; measured here: W530 green channel, cytotoxicity proxy. In short, it runs like this: (§1)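 Beta-lactamase reporter inhibition, read as CCF4 fluorescence ratio (ex 405, em 460/530 nm) after 2 h at RT. HEK293T UAS-bla cells, 2500/well, were stimulated with 9-cis-RA at 500 or 100 nM final alongside test compound for 18 h at 37 C.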

In experiment [9] the target is Retinoic acid receptor RXR-alpha (Homo sapiens) (UniProt P19793). The experiment is described as above. The following applies: HEK293T RXRa-UAS-bla, beta-lactamase ratio, antagonist mode. Summed up: as §1
For experiment [10], the target named is Thyroid hormone receptor beta (Homo sapiens) (UniProt P10828). In words: qHTS assay for small molecule antagonists of thyroid hormone receptor beta signaling (AID 588547; active means well fitted inhibition curve with a large enough effect in the signal ratio, with a control signal flat, not every such curve was filed as active; the % refers to the signal ratio;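 further: cells stimulated with 0.4 nM T3 agonist during compound exposure; series mostly up to about 77 µM; on the % scale 0 is the no-effect control and ±100 the full control effect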). The following applies: TR-UAS-bla HEK293, beta-lactamase ratio, antagonist mode, 18 h. In short, it runs like this: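 TR-UAS-bla GripTite HEK293 cells in 2% charcoal/dextran FBS medium were preincubated 4 h at 37 C, given compound (0.59 nM to 92 uM) plus 0.4 nM T3 (final) for 18 h, then CCF4 for 2 h at RT; Hill fit gave IC50.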

The nature of experiment [11]: qHTS assay for small molecule activators of the p53 signaling pathway (AID 651743; active means well fitted activation curve with a large enough effect in the signal ratio, not every such curve was filed as active; the % refers to the signal ratio; further: series mostly up to about 92 µM; % of control where 0% means no effect). Particulars: HCT-116 p53RE-bla, beta-lactamase FRET ratio, 16 h; activation: stronger effect = higher value. Summed up:
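Cell-based beta-lactamase reporter (p53 response elements, HCT-116 background). After a 5-hour preincubation, cells received compound for 16 hours at 37 C; substrate development ran 2 hours at room temperature.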

Experiment [12] can be described thus: qHTS assay for environmental chemicals that activate the Aryl hydrocarbon Receptor (AhR) signaling pathway (AID 651777; active means well fitted curve in the direction sought with a large enough effect; an effect the other way counts as inactive or inconclusive; further: % of control where 0% means no effect; nearly all actives have a fitted effect of over 15% in size). Particulars: 1A2-DRE human hepatoma cells, luciferase, 24 h; activation: stronger effect = higher value. Summed up: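 Human hepatoma 1A2-DRE cells, stably carrying a dioxin response element and CYP1A2 promoter driving luciferase, were exposed to compounds for 24 hr at 37 C and 5% CO2. Luciferase signal was then read after 30 min One-Glo at room temperature.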

The target of experiment [13] is Peroxisome proliferator-activated receptor alpha (Homo sapiens) (UniProt Q07869). In words: qHTS assay for small molecule agonists of the peroxisome proliferator-activated receptor alpha (PPARalpha) signaling pathway (AID 651778; active means well fitted curve in the direction sought with a large enough effect; an effect the other way counts as inactive or inconclusive; further: % of control where 0% means no effect). Particulars: PathHunter PPARalpha complementation, chemiluminescence, 6 h; max response: stronger effect = higher value. In short, it runs like this:
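Cells plated at 2,000/well and held overnight at 37 C, 5% CO2, then compound added by pin tool for 6 hr; after PathHunter detection reagent and 60 min at room temperature, chemiluminescence from enzyme complementation was read.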

The nature of experiment [14]: qHTS assay for small molecule agonists of the antioxidant response element (ARE) signaling pathway measured by Nrf2-dependant transcriptional activity (AID 720636; active means well fitted curve in the direction sought with a large enough effect in the repeat runs; an effect the other way counts as inactive or inconclusive; further: % of control where 0% means no effect). In short, it runs like this:
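ARE-luc HepG2 cells carrying an Nrf2-responsive luciferase reporter were plated in medium with 1% dialyzed FBS, left 6 hr at 37 C to attach, then exposed to compound for 16 hr. Luciferase luminescence was read after ONE-Glo addition.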

A short description of experiment [15]: qHTS assay for small molecule agonists of the antioxidant response element (ARE) signaling pathway measured by Nrf2-dependant transcriptional activity - cell viability counter screen (AID 720653; active means well fitted curve in the direction sought with a large enough effect in the repeat runs; an effect the other way counts as inactive or inconclusive; further: on the % scale 0 is the no-effect control and ±100 the full control effect). Particulars: ARE-bla HepG2 viability, CellTiter-Glo ATP luminescence, 16 h; max response: stronger effect = lower value. Summed up: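 ARE-bla HepG2 cells (2,000/well) rested 5 hrs at 37C/5% CO2, then exposed to compounds in DMSO for 16 hrs. Viability was read in the same wells as intracellular ATP by luminescence, 30 min at room temperature after reagent addition.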

Experiment [16] in a line: qHTS assay for cell viability of the p53RE-bla HCT-116 cell line (AID 743292; active means well fitted curve in the direction sought with a large enough effect; an effect the other way counts as inactive or inconclusive; further: on the % scale 0 is the no-effect control and ±100 the full control effect; nearly all actives have a fitted effect of over 55% in size). In short, it runs like this:
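CellSensor p53RE-bla HCT-116 cells, 4,000/well, preincubated 5 h at 37 C, then exposed to compounds in DMSO for 16 h at 37 C. Viability read as CellTiter-Glo luminescence (intracellular ATP) after 30 min at room temperature.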

The target in experiment [17] is Peroxisome proliferator-activated receptor delta (Homo sapiens) (UniProt Q03181). In words: qHTS assay for small molecule agonists of peroxisome proliferator-activated receptor delta signaling (AID 588534).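 Further: 0% = DMSO basal wells and 100% = positive control agonist at 10 µM.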 In short, it runs like this: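 Cells carrying a PPAR-delta beta-lactamase reporter were treated with compounds for 18 h at 37 °C in agonist mode. CCF4 fluorescence was read after 2 h; EC50 and efficacy from Hill fits.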

In experiment [18] the target is Retinoic acid receptor RXR-alpha (Homo sapiens) (UniProt P19793). Description: qHTS assay for small molecule agonists of retinoid X receptor alpha signaling (AID 588544).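 Further: 0% = DMSO basal wells and 100% = reference agonist.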
A short description of experiment [19]: qHTS assay for cell viability of HEK293 cells (AID 743288; active means well fitted curve in the direction sought with a large enough effect; an effect the other way counts as inactive or inconclusive; further: on the % scale 0 is the no-effect control and ±100 the full control effect; nearly all actives have a fitted effect of over 50% in size). The following applies: ATP luminescence (CellTiter-Glo), 18 h; max response: stronger effect = lower value. In short, it runs like this: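 Luminescent ATP quantitation served as the viability read-out. Cells (parental HEK293, 2,000/well) received compounds after at least 5 h at 37 C and were exposed for 18 h before a 30 min room-temperature reagent step.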

Experiment [20] deals with Nuclear receptor subfamily 1 group I member 2 (Rattus norvegicus) (UniProt Q9R1A7). Description: qHTS assay for small molecule activators of the rat pregnane X receptor (rPXR) signaling pathway (AID 651751; call rule not given here; further: 0% is about no effect). Particulars: rPXR reporter cells, luciferase (One-Glo), 24 h.

Inconclusive results are not listed. The source made the active and inactive calls. Unless noted, the call rests on the fitted dose curve.

Peroxisome proliferator-activated receptor delta (Homo sapiens), sequence (Q03181 whole entry, looked up): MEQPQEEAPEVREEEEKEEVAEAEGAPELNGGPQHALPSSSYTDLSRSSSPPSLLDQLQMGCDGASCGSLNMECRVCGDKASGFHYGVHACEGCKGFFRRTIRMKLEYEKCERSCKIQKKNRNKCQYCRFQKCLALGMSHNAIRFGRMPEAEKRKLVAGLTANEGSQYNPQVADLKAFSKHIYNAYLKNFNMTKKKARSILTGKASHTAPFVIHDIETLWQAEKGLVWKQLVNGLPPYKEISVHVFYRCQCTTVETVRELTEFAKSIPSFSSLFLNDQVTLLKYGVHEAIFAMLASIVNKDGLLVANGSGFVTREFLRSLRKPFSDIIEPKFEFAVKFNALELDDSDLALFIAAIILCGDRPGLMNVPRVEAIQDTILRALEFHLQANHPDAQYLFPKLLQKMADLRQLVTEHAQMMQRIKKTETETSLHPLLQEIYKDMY
Peroxisome proliferator-activated receptor gamma (Homo sapiens), sequence (P37231 whole entry, looked up): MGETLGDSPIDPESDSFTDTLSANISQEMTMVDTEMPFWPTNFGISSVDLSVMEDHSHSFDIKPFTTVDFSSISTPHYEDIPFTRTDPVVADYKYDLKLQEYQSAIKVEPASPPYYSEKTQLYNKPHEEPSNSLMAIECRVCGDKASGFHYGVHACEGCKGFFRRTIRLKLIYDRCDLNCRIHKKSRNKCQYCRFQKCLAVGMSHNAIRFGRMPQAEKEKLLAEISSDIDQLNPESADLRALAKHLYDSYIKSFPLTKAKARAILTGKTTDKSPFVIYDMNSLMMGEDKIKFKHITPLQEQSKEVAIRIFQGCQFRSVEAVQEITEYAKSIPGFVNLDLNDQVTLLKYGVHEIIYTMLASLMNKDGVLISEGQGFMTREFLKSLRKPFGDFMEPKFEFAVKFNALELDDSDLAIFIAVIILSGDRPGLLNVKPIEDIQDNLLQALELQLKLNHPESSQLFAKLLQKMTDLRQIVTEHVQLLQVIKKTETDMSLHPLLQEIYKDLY
Thyroid hormone receptor beta (Homo sapiens), sequence (P10828 whole entry, looked up): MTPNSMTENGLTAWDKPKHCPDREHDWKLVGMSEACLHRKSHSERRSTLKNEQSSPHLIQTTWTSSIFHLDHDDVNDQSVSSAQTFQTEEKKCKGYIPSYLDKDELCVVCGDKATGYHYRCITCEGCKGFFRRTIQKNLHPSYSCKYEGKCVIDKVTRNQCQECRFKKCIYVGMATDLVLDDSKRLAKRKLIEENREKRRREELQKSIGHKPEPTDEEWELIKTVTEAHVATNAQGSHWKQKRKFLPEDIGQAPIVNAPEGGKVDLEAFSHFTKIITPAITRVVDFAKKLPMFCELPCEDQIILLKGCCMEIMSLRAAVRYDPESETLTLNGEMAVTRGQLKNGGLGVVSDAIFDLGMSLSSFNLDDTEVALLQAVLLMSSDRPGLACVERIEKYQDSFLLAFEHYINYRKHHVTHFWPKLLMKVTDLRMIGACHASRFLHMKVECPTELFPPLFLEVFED
Vitamin D3 receptor (Homo sapiens), sequence (P11473 whole entry, looked up): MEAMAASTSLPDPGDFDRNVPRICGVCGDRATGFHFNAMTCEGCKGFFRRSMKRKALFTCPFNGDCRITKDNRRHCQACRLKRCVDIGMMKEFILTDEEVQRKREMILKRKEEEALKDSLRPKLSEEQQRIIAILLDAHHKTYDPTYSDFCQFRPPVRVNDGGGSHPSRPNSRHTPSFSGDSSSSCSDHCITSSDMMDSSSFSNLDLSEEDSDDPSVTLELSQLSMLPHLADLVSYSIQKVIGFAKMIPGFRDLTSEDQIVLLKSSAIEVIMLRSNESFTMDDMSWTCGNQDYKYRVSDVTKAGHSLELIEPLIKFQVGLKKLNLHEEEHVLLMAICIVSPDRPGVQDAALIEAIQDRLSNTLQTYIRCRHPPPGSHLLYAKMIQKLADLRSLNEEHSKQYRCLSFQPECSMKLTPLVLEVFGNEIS
Retinoic acid receptor RXR-alpha (Homo sapiens), sequence (P19793 whole entry, looked up): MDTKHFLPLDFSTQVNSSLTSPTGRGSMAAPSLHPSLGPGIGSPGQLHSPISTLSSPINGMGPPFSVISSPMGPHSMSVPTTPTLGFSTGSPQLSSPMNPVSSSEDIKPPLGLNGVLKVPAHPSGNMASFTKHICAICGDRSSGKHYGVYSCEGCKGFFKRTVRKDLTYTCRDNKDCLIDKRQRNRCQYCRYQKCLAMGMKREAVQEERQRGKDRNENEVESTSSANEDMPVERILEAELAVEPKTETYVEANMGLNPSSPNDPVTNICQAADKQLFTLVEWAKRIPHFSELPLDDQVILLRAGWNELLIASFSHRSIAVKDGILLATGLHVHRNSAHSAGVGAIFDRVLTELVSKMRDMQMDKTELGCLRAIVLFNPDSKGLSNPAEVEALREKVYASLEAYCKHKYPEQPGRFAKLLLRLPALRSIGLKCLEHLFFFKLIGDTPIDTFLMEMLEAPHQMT
Glucocorticoid receptor (Homo sapiens), sequence (P04150 whole entry, looked up): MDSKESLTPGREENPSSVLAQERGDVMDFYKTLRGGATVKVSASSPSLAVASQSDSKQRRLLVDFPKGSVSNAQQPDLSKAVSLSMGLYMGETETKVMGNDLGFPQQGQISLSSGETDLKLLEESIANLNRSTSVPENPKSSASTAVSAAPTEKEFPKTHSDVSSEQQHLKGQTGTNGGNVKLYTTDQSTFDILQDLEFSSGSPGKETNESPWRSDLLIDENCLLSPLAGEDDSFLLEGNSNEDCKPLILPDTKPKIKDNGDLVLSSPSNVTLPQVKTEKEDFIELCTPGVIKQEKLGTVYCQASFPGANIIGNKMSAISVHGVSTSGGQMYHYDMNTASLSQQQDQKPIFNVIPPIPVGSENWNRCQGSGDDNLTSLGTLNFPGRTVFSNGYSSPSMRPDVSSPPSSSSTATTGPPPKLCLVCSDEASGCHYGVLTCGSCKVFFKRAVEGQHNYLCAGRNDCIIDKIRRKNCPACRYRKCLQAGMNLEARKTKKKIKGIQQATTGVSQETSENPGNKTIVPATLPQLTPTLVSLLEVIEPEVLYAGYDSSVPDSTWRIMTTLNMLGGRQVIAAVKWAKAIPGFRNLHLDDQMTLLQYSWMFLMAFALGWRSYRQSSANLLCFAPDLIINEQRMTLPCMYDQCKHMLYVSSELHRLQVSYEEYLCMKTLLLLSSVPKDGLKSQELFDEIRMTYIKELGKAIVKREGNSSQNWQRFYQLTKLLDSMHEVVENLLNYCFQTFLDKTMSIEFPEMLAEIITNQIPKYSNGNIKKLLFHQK
Peroxisome proliferator-activated receptor alpha (Homo sapiens), sequence (Q07869 whole entry, looked up): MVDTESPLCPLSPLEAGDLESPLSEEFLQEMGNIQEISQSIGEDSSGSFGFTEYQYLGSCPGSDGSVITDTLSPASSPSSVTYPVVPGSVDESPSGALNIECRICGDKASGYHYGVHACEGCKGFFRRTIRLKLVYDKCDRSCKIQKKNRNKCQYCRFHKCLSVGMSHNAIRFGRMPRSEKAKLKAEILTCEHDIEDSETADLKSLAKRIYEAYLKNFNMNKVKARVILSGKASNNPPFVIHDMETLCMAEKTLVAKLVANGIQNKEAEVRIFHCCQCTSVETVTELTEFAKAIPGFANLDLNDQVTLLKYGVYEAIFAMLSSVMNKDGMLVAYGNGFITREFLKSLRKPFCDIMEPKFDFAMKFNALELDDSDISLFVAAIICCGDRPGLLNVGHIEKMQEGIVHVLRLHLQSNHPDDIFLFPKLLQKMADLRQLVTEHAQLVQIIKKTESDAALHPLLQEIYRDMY
Nuclear receptor subfamily 1 group I member 2 (Rattus norvegicus), sequence (Q9R1A7 whole entry, looked up): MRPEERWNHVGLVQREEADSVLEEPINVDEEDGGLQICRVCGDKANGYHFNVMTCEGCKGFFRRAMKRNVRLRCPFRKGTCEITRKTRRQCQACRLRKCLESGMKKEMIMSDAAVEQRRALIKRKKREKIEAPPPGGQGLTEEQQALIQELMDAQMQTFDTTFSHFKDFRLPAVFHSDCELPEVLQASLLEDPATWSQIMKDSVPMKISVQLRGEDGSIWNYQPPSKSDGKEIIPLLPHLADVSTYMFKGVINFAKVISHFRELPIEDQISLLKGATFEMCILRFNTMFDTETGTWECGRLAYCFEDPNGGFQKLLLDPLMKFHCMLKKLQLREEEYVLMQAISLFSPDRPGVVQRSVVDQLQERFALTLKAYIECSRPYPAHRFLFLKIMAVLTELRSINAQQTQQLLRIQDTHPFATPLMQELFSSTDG

Consider `Clc1ccc([C@@]2(Cn3cncn3)C[C@@H](Br)CO2)c(Cl)c1`, for which the activation in [1] was -12.1% (inactive); in [11] it was -2.11% (inactive); in experiment [12], 1.89% (inactive). Further, the max response in [2] was -0.908%; in [8], -15.6%; in experiment [9] it was -32.6% (inactive); in [13], -2.47% (inactive); in experiment [15] it was 2.35% (inactive). Besides, the Potency result in experiment [3], in experiment [4], in experiment [5], in experiment [7], in [14] and in experiment [16] was “inactive” in each case. Besides, in [6], the compound was classed as inactive. Moreover, the activity change % (negative = inhibition) in experiment [10] was 11.5% (inactive).
Regarding `CC(=O)[C@H]1[C@H](C#N)C[C@H]2[C@@H]3CC=C4C[C@@H](O)CC[C@]4(C)[C@H]3CC[C@@]21C`, in [6], the compound was classed as inactive. Besides, the activity change % (negative = inhibition) in [10] was 6.3% (inactive).
In the case of `CN(C)P(=O)(N(C)C)N(C)C`, the result in experiment [17] and in [6] was inactive. The max response in experiment [2] was -0.709%; in [8], -10.5%; in experiment [9] it was -0.0212% (inactive); in experiment [13], 0.0783% (inactive); in experiment [15] it was -5.07% (inactive); in experiment [19] it was 0.472% (inactive). The max response in [20] was -0.946% (inactive). Besides, the Potency result in experiment [3], in [4], in experiment [5], in experiment [18], in experiment [7] and in experiment [14] was “inactive” each time. Moreover, the activity change % (negative = inhibition) in experiment [10] is -0.373% (inactive). The activation in [11] was -2.55% (inactive).
For `CCC(C)n1c(=O)[nH]c(C)c(Br)c1=O` (stereo unspecified), the Potency result in experiment [3], in experiment [4], in experiment [5], in experiment [18], in experiment [7] and in [14] was “inactive” each time. Besides, the Potency result in experiment [16] was “inactive”. Moreover, in [6], the compound was called inactive. In addition, the max response is -12.2% in experiment [8]; 5.41% (inactive) in [9]; -0.488% (inactive) in experiment [13]; 4.81% (inactive) in experiment [15]; -3.11% (inactive) in [19]; -6.26% (inactive) in [20]. For the same compound, the activation is -1.24% (inactive) in experiment [11] and 4.91% (inactive) in [12].
Take `CC(C)(c1ccccc1)c1cc(-n2nc3ccccc3n2)c(O)c(C(C)(C)c2ccccc2)c1`: the activation is -6.85% (inactive) in [1], -0.652% (inactive) in experiment [11] and -0.0851% (inactive) in experiment [12]. The compound was called inactive in experiment [17] and in [6]. Also, the max response in experiment [2] was 10.7%; in experiment [8], -10.8%; in [9], 0.796% (inactive); in experiment [13], -0.734% (inactive); in [15], 4.77% (inactive); in experiment [19] it was -7.76% (inactive). The max response in [20] is 2.09% (inactive). Further, the Potency entry in experiment [3], in experiment [4], in experiment [5], in experiment [18], in experiment [7] and in [14] was “inactive” in each case. Further, the Potency result in experiment [16] was “inactive”.
On to `CCOP(=O)(OCC)Oc1ccc2c(C)c(Cl)c(=O)oc2c1`, for which the results for the activation in [1], in experiment [11] and in experiment [12] were -3.39% (inactive), 2.64% (inactive) and 0.485% (inactive), respectively. In addition, the compound was called inactive in experiment [17]. Moreover, the max response is 36% in experiment [2]; -10.4% in experiment [8]; -0.0168% (inactive) in [9]; -3.26% (inactive) in experiment [13]; -2.45% (inactive) in [15]; -8.63% (inactive) in experiment [19]. For the same compound, the max response in experiment [20] was 12.3% (inactive). In addition, the Potency result in experiment [5], in experiment [18], in [14] and in [16] was “inactive” throughout. Further, the activity change % (negative = inhibition) in experiment [10] was -0.271% (inactive).
